The values below come from PubChem BioAssay (NCATS).

The subject of assay [1] is Zika virus NS2B-NS3 protease (linked construct). The assay is described as follows: Primary screen NINDS Rhodamine qHTS for Zika virus inhibitors (AID 1347160). Note: nearly all actives have a fitted effect of over 55% in size. Put shortly:
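Single-chain NS2B-NS3 protease, 25 nM, pH 8.0; compounds preincubated 15 min. Activity: Rhodamine110 release from 1.5 microM substrate over 15 min, room temperature, data fitted to 4-parameter Hill.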
On the technique in general: In qHTS, concentration-response curves come from the screen itself.

The target in assay [2] is Calcium and integrin-binding protein 1 (Homo sapiens) (UniProt Q99828). The assay is described as follows: Primary qHTS for Identification of Calcium Integrin Binding Protein 1 (CIB1) Competitor (AID 1508620).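 Note: GST tagged CIB1 binding a fluorescein labelled alphaIIb integrin peptide tracer; top concentration of the series differs between compounds; % is set by controls: 0 for no effect and ±100 for the full control effect.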 The gist of the method:
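Fluorescence polarization competition: CIB1-GST (1 uM final) preincubated with compound 15 min at room temperature, then FITC-labeled alphaIIb peptide (100 nM final) added for another 15 min. Polarization read at Ex 480/Em 540.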

Assay [3] deals with Glutathione peroxidase 1 (Homo sapiens) (UniProt P07203). The experiment in a line: Primary qHTS Assay for Inhibitors of Recombinant Selenoprotein Glutathione Peroxidase 1 (GPX1) (AID 1845191). Note: nearly all actives have a fitted effect of over 65% in size. The gist of the method: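 GPX1 10 nM, GR 100 nM, GSH 1 mM, NADPH 0.5 mM, CHP 0.5 mM (final). 30-min cpd preincubation, RT. Ex340/Em450 read t=0, t=15 min.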
Chain of Glutathione peroxidase 1 (Homo sapiens) (P07203 whole entry, looked up): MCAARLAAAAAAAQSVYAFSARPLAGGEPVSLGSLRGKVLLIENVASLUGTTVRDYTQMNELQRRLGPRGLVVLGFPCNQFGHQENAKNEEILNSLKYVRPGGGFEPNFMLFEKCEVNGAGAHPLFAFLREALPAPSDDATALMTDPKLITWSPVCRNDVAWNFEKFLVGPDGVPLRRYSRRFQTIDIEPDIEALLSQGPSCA
Assay [4] has as its target Phospholipid hydroperoxide glutathione peroxidase GPX4 (Homo sapiens) (UniProt P36969). The experiment in a line: Primary qHTS Assay for Inhibitors of Recombinant Selenoprotein Glutathione Peroxidase 4 (GPX4) (AID 1845192). Note: % is set by controls: 0 for no effect and ±100 for the full control effect; nearly all actives have a fitted effect of over 65% in size. The gist of the method:
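qHTS, GR-coupled: GPX4 200 nM + cpd 30 min RT → GSH 1 mM, NADPH 0.5 mM, GR 100 nM → CHP 0.5 mM start; fluor 340/450 at t0 and t15 min; no-enzyme wells as control.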

In assay [5] the target is Luciferin 4-monooxygenase (Photinus pyralis) (UniProt P08659). The experiment in a line: Primary firefly luciferase (FLuc) qHTS assay for identification of artifact compounds. (AID 1845220). Note: nearly all actives have a fitted effect of over 60% in size. The settings on record: outcome: dose series up to 54.1 µM unless noted. The gist of the method:
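In this counter-screen for luciferase artifacts, test compounds met substrate (10 uM each luciferin and ATP) before 10 nM enzyme started the reaction. Light output was measured 5 min later.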

A short description of assay [6]: Primary fluorescence-based thiol-reactive (MSTI) qHTS assay for identification of artifact compounds. (AID 1845221).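 Note: thiol-reactive compounds lower the probe fluorescence signal; nearly all actives have a fitted effect of over 65% in size.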 Put shortly: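 A multi-concentration qHTS design tested compounds against 4 uM MSTI, pH 7.4 phosphate-buffered saline. Plates were protected from light for 1 h at room temperature before imaging fluorescence.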
Assay [7] concerns Nanoluciferase (engineered Oplophorus gracilirostris luciferase). The assay is described as follows: Primary Nanoluciferase (NLuc) qHTS assay for identification of artifact compounds. (AID 1845222).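 Note: NLuc secreted into diluted conditioned medium of S16 cells.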 Put shortly:
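Using secreted nanoluciferase in S16 culture medium (0.22 um filtered, 1:55 dilution), compounds were preincubated 15 min at RT. Signal was generated with Nano-Glo reagent (1:100) over 5 min.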

A further assay relates to HaCat. The experiment in a line: Cytotoxic Profiling of Annotated Libraries Using Quantitative High-Throughput Screening (AID 1296008). For max response: % is set by controls: 0 for no effect and ±100 for the full control effect. Note: nearly all actives have a fitted effect of over 60% in size. Note: potency is the fitted concentration of half-maximal effect. The settings on record: Five cell lines viability, CellTiter-Glo ATP luminescence, 48-72 h; max response: active compounds read low. The gist of the method: (§1)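 Compounds were pin-transferred onto cells and incubated 48 or 72 hr at 37 degree Celsius, 95% humidity. CellTiter-Glo was added, plates sat 10 min at room temperature, then ATP-coupled luminescence was imaged as the viability read-out.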
Background: Cellular ATP, detected with luciferase, serves as a proxy for viable cell number.

Another assay concerns CASKI. The assay is described as follows: Primary qHTS to identify gynecologic anti-cancer compounds using libraries of approved drugs and bioactive compounds (AID 1345084). Note: nearly all actives have a fitted effect of over 55% in size. Note: potency is the fitted concentration of half-maximal effect. The settings on record: Gynecologic cancer cell panel viability, ATPlite luminescence, 48 h; series mostly up to 57.5 µM. The gist of the method:
(§2)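 ATP-based viability (ATPlite), 1,000 cells/well, 16 h pre-incubation, 48 h compound at 37 C, 5% CO2, 15 min RT before read.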

The next assay relates to OV90. Described as above. The settings on record: Gynecologic cancer cell panel viability, ATPlite luminescence, 48 h; series mostly up to 57.5 µM. Put shortly: as §2
The next assay deals with Tov112D. The description is as above. The settings on record: Gynecologic cancer cell panel viability, ATPlite luminescence, 48 h; series mostly up to 57.5 µM. Put shortly: as §2
A short description of assay [8]: Primary redox qHTS assay for identification of artifact compounds. (AID 1845223).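 Note: 0% = DMSO and 100% = reference compound.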 The gist of the method:
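Redox-cycling detection via DTT (250 uM final) oxidation coupled to Amplex Red (25 uM)/HRP (250 mU/mL) in HBSS. 15 min preincubation plus 30 min after DTT, room temperature. Ex/Em 525/598 nm; 4-parameter Hill fit against DMSO and 10 uM DA3003.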

In a further assay the test system is NIH3T3. The assay is described as follows: Cytotoxic Profiling of Annotated Libraries Using Quantitative High-Throughput Screening (AID 1296008). For max response: % is set by controls: 0 for no effect and ±100 for the full control effect. Note: nearly all actives have a fitted effect of over 60% in size. Note: potency is the fitted concentration of half-maximal effect. The settings on record: Five cell lines viability, CellTiter-Glo ATP luminescence, 48-72 h; max response: active compounds read low. Put shortly: as §1
The next assay deals with C33A. The assay is described as follows: Primary qHTS to identify gynecologic anti-cancer compounds using libraries of approved drugs and bioactive compounds (AID 1345084). Note: nearly all actives have a fitted effect of over 55% in size. Note: potency is the fitted concentration of half-maximal effect. The settings on record: Gynecologic cancer cell panel viability, ATPlite luminescence, 48 h; series mostly up to 57.5 µM. The gist of the method:
as §2

Another assay concerns CAOV3. The assay is described as above. The settings on record: Gynecologic cancer cell panel viability, ATPlite luminescence, 48 h; series mostly up to 57.5 µM. The gist of the method:
as §2

A further assay concerns Es-2. Described as above. The settings on record: Gynecologic cancer cell panel viability, ATPlite luminescence, 48 h; series mostly up to 57.5 µM. The gist of the method: as §2
The subject of a further assay is Hek293T. Described as above. The settings on record: Gynecologic cancer cell panel viability, ATPlite luminescence, 48 h, control line for the selectivity index; series mostly up to 57.5 µM. The gist of the method: as §2
In the next assay the test system is JEG-3. Described as above. The settings on record: Gynecologic cancer cell panel viability, ATPlite luminescence, 48 h; series mostly up to 57.5 µM. The gist of the method: as §2
In a further assay the test system is PA-1. Described as above. The settings on record: Gynecologic cancer cell panel viability, ATPlite luminescence, 48 h; series mostly up to 57.5 µM. Put shortly:
as §2

Another assay relates to Tov-21-G. The description is as above. The settings on record: Gynecologic cancer cell panel viability, ATPlite luminescence, 48 h; series mostly up to 57.5 µM. Put shortly:
as §2

A number with no mark means an inactive call. Records with an inconclusive call do not appear. Activity calls are given as the source filed them. Calls come from the whole dose curve; as a rule, active = well fitted curve in the direction sought with a large enough effect; inconclusive = small, poorly fitted or top-dose-only effect, or another doubt; inactive = no such curve, though single readings can be large; an effect the other way counts as inactive or inconclusive.

Chain of Calcium and integrin-binding protein 1 (Homo sapiens) (Q99828 whole entry, looked up): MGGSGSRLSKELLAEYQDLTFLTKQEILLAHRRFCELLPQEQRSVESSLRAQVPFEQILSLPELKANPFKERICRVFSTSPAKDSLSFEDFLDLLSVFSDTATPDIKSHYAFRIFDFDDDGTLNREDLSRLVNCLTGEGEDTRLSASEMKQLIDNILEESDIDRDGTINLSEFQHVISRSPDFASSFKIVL
Chain of Phospholipid hydroperoxide glutathione peroxidase GPX4 (Homo sapiens) (P36969 whole entry, looked up): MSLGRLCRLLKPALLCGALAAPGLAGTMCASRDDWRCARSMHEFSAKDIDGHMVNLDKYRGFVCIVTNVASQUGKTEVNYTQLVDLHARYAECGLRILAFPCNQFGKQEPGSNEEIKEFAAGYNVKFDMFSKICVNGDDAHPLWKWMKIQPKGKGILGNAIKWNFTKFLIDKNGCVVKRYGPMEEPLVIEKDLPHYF

Consider `C/C=C(\C)C(O)C(C)/C=C(C)/C=C/C/C(C)=C/Cc1nc(OC)c(OC)c(O[C@@H]2O[C@@H](C)[C@H](O)[C@@H](O)[C@H]2O)c1C` (some centres not stated), for which the Potency result in assay [1], in assay [2], in [3], in assay [4], in [6] and in assay [7] was “inactive” throughout. In addition, the Potency result in the assay with OV90 and in the assay with Tov112D was “inactive” throughout. The result (in assay [5]; in the assay on HaCat) was inactive. In the assay on CASKI, the Potency is 3980 nM (active).

As for `CCC1CC2CN3CCc4c([nH]c5ccccc45)C(C(=O)OC)(C2)C13` (configuration not stated), the Potency result in assay [1], in assay [2], in assay [3], in assay [4], in assay [7] and in assay [8] was “inactive” each time. Moreover, the Potency entry in the assay with C33A, with CAOV3, with CASKI, with Es-2, with Hek293T and in the assay on JEG-3 was “inactive” in each case. The Potency result in the assay on OV90, in the assay with PA-1, in the assay on Tov-21-G and with Tov112D was “inactive” in each case. Further, the result in assay [5] was inactive. The max response with NIH3T3 was -4.92%.

In the case of `O=C(NCCN1CCC2(CC1)C(=O)NCN2c1cccc(F)c1)c1ccc(F)c(F)c1`, the Potency result in [1], in [2], in [3], in assay [4], in assay [6] and in assay [7] was “inactive” in each case. Besides, the Potency result (in assay [8]; with C33A; in the assay on CAOV3; in the assay with CASKI; in the assay on Es-2; in the assay with Hek293T) was “inactive” throughout. For the same compound, the Potency entry in the assay on JEG-3, in the assay with OV90, with PA-1, with Tov-21-G and with Tov112D was “inactive” throughout. In assay [5], the result was inactive. For the same compound, in the assay with NIH3T3, the max response is -17.5%.

As for `Cc1[nH]c2ccc(Cl)cc2c1CCN(C)C`, the Potency result in assay [1], in [2], in assay [3], in assay [4], in assay [7] and in assay [8] was “inactive” in each case. Further, the Potency result in the assay on C33A, with CAOV3, with CASKI, with Es-2, in the assay with Hek293T and with JEG-3 was “inactive” in each case. In addition, the Potency entry in the assay on OV90, in the assay on PA-1, in the assay on Tov-21-G and in the assay with Tov112D was “inactive” in each case. Further, the outcome (in [5]; in the assay on NIH3T3) was inactive.

With `C[C@@H]1O[C@@H](O[C@H]2CC[C@@]3(C)C(CC[C@@H]4C3CC[C@]3(C)[C@@H](C5=CC(=O)OC5)CC[C@]43O)C2)[C@H](O[C@@H]2O[C@H](CO)[C@@H](O)[C@H](O)[C@H]2O)[C@H](O)[C@H]1O` (some centres not stated), the Potency entry in [1], in [2], in assay [3], in assay [6] and in [7] was “inactive” each time. For the same compound, the result in [5] was inactive. In addition, the Potency in the assay on HaCat was 2170 nM (active); in the assay with C33A, 562 nM (active); with CAOV3 it was 1000 nM (active); in the assay with Es-2, 891 nM (active); in the assay with Hek293T, 891 nM (active); in the assay on JEG-3 it was 2820 nM (active). Besides, the Potency in the assay on PA-1 is 1000 nM (active); with Tov-21-G, 708 nM (active); with Tov112D it was 224 nM (active). Further, the max response in the assay with NIH3T3 is -13.4%.
